Data from PubChem BioAssay AID1626 (SRMLSC, 2009).
In all, about 220,000 compounds went through this assay and about 2,000 (0.91%) were called active. Inconclusive results (about 2%) are left out. Rule as the data show it: inconclusive = inhibition above about 80% without an active follow-up result; inactive = below that; test concentration not stated here. A selection follows. Results with a measured potency or affinity are listed apart.

Assay: M. tuberculosis H37Rv growth inhibitors, H37Rv strain (AID 1626);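 also: bacteria incubated seven days before Alamar blue readout; 0% = bacteria only wells and 100% = bacteria with antibiotic wells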
Conditions: hits give high values, concentration not given here

| Compound | inhibition |
| --- | --- |
| Cc1ccc(C2NC(=O)CCC2[N+](=O)[O-])cc1 (stereo not drawn) | 1.52% (inactive) |
| NS(=O)(=O)c1ccc(NC(=O)C(Sc2ccccc2)c2ccccc2)cc1 (stereo not drawn) | 2.33% (inactive) |
| COc1cccc(CNC(=O)c2ccc3nc[nH]c3c2)c1 | -1.98% (inactive) |
| O=C(COc1ccc(Br)cc1)NCc1cn2ccccc2n1 | -2.73% (inactive) |
| NC1=NC(=O)/C(=C\C=C\c2ccccc2)S1 | 2.56% (inactive) |
| CCCOc1ccc(/C=N/NC(=O)C(C)Sc2ccccn2)cc1OCC (stereo not drawn) | 4.45% (inactive) |
| COc1cccc(/C=c2\s/c(=C\C(=O)C(C)(C)C)[nH]c2=O)c1 | 8.13% (inactive) |
| Cc1cccc(/C=C2\CS/C(=C\c3cccc(C)c3)C2=O)c1 | -5.7% (inactive) |
| Cc1cc(NC(=O)C(=O)c2cn(C)c3ccccc23)no1 | -4.05% (inactive) |
| CCC(=O)Nc1cccc(C2=NOC3(C2)C[C@@H](C(N)=O)N(C(=O)C2(C)CC2)C3)c1 (stereo partly drawn) | -7.53% (inactive) |
| O=C(COC(=O)c1ccc(Br)cc1)NCCN1C(=O)CSC1=O | -0.22% (inactive) |
| O=C(CN1C(=O)c2cccc3cccc1c23)Nc1ccccc1C(=O)NCc1ccco1 | -8.25% (inactive) |
| COc1ccc(C2C(C(=O)Nc3ccc4c(c3)OCCO4)c3ccccc3C(=O)N2C)cc1 (stereo not drawn) | -5.2% (inactive) |
| CC1=C(C(=O)Nc2ccccc2C)C(c2cccs2)NC(=S)N1 (stereo not drawn) | -1.29% (inactive) |
| O=S(=O)(c1ccc(F)cc1)c1snnc1-c1ccccc1 | -0.36% (inactive) |
| O=S(=O)(c1ccc(Cl)cc1)c1snnc1-c1ccccc1 | -9.09% (inactive) |
| O=C(CNC(=S)N(Cc1ccccc1F)C1CCCCC1)NC1CC1 | -3.6% (inactive) |
| O=C(Nc1ccc2sccc2c1)c1ccc(Cl)s1 | 59.4% (inactive) |
| Cc1ccc(/C=C/C(=O)Nc2ccc([N+](=O)[O-])cc2)o1 | 6.87% (inactive) |
| O=C(O)/C=C/c1ccc([N+](=O)[O-])o1 | 7.14% (inactive) |
| CCOC(=O)/C=c1\s/c(=C(\C#N)C(N)=O)n(-c2ccccc2)c1=O | 2.26% (inactive) |
| COc1cc(/C=N/NC(=O)c2cnccn2)cc(OC)c1OC | -6.81% (inactive) |
| CC1(C)CCCC2=C1CC1C(=O)N(N)C(=O)C1C2 (stereo not drawn) | 2.05% (inactive) |
| c1ccc(Nc2cccc3c(Nc4ccccc4)cccc23)cc1 | -3.47% (inactive) |
| COc1ccc(Nc2cccccc2=O)cc1 | 1.3% (inactive) |

| Compound | inhibition |
| --- | --- |
| Cc1ccc(Nc2ccc(C(=O)O)cc2N)cc1 | -7.86% (inactive) |
| Nc1ccccc1Nc1cccc(C(F)(F)F)c1 | 6.41% (inactive) |
| Cc1ccc(Nc2ccccc2)cc1 | 6.23% (inactive) |
| COc1ccc(Nc2ccc(OC)cc2)cc1 | 47% (inactive) |
| FC(F)(F)c1nc2ccccc2nc1N/N=C/c1c(Cl)cccc1Cl | 9.85% (inactive) |
| COCCN(C(=S)Nc1ccc(C)cc1C)C(C)c1ccco1 (stereo not drawn) | -7% (inactive) |
| CSc1ncccc1C(=O)OCC(=O)c1ccccc1Br | -4.85% (inactive) |
| CCOC(=O)c1cc(NC(=O)N2CCOCC2)c(C)nc1C | -1.72% (inactive) |
| CC(C)CNc1cc(N2CCCC2)ccc1[N+](=O)[O-] | 4.85% (inactive) |
| CCCCCSc1nc2c(c(=O)[nH]c(=O)n2C)n1C | 11.1% (inactive) |
| C/C(=C\C(=O)c1ccc(Br)cc1)NCc1ccc(C)cc1 | 4.34% (inactive) |
| CCOc1cc(S(=O)(=O)N2CCOCC2)ccc1F | -1.04% (inactive) |
| CC(C)[C@H](NS(=O)(=O)/C=C/c1ccccc1)C(=O)OCC(=O)NC(N)=O | 0.26% (inactive) |
| CC(Cn1cnc2ccccc21)C(=O)O (stereo not drawn) | -0.91% (inactive) |
| Cc1cc(C)c(C(=O)Nc2ccc(C)c(C)c2)c(CC(C)(C)C(=O)O)c1 | -5.76% (inactive) |
| CC(NC(=O)COC(=O)/C=C/c1cccc(C(F)(F)F)c1)c1ccccc1 (stereo not drawn) | 5.27% (inactive) |
| O=C1N=C(N2CCN(c3ccccc3)CC2)SC1Cc1ccccc1 (stereo not drawn) | 1.7% (inactive) |
| O=C(Nc1ccccc1)N1CCCC1c1cccs1 (stereo not drawn) | -1.63% (inactive) |
| Cc1ccc2nc(-c3ccc(SCC(=O)Nc4nc(C)cs4)nc3)[nH]c2c1 | 0.98% (inactive) |
| CCc1nnc(NC(=O)CSc2ccc(-c3nc4ccccc4[nH]3)cn2)s1 | -3.06% (inactive) |
| Cc1ccc2nc(-c3ccc(SCC(=O)O)nc3)[nH]c2c1 | 4.36% (inactive) |
| CC(=O)CSc1ccc(-c2nc3cc(C)c(C)cc3[nH]2)cn1 | 11.7% (inactive) |
| Cc1nc(NC(=O)CSc2ccc(-c3nc4ccccc4[nH]3)cn2)sc1C | -0.38% (inactive) |
| Cc1cc2nc(-c3ccc(SCC(=O)NC(C)C)nc3)[nH]c2cc1C | 1.74% (inactive) |
| Cc1ncoc1C(=O)N1CCc2c([nH]c3ccccc23)C1C1CCCCC1 (stereo not drawn) | 11.8% (inactive) |

| Compound | inhibition |
| --- | --- |
| CC(CS(=O)(=O)c1cccc2cccnc12)N1CCCCC1 (stereo not drawn) | 2.17% (inactive) |
| CCNc1nc(NCc2ccccc2)nc(SCC(N)=O)n1 | 78.2% (inactive) |
| COc1ccc(NC(=O)Nc2sc(=S)n(C)c2C)cc1 | -3.18% (inactive) |
| CCOc1nc(-c2ccc(OC)cc2)ccc1-c1noc(C)n1 | 6.32% (inactive) |
| Cc1nn(-c2ccccc2)c(N2CCCC2)c1/C=N/NC(=O)C1CC1 | 1.71% (inactive) |
| COC(=O)C1=C(C)NC(=O)CC1c1ccc(F)c(Br)c1 (stereo not drawn) | 13.5% (inactive) |
| CCN(c1ccccc1)S(=O)(=O)c1ccc(C(=O)OC(C)C(=O)NCCC2=CCCCC2)cc1 (stereo not drawn) | 0.82% (inactive) |
| COc1ccc(C(C(=O)NC2CCCCC2)N(C(=O)c2sc(C)nc2C)c2ccc(OC)cc2)cc1 (stereo not drawn) | 78.9% (inactive) |
| COc1ccc(C(C(=O)NC2CCCCC2)N(C(=O)c2ccccn2)c2cccnc2)cc1 (stereo not drawn) | -6.78% (inactive) |
| COc1ccc(N(C(=O)c2cnccn2)C(C(=O)NC2CCCCC2)c2ccc(O)cc2)cc1 (stereo not drawn) | 4.1% (inactive) |
| COc1ccc(C(C(=O)NC2CCCCC2)N(C(=O)c2sc(C)nc2C)c2ccccc2)cc1 (stereo not drawn) | 1.23% (inactive) |
| O=C(O)c1cccc(NC(=O)c2ccc(Cl)c(S(=O)(=O)N3CCCCCC3)c2)c1 | -5.92% (inactive) |
| CCOc1ncccc1C(=O)OCc1ccc(C#N)cc1 | 4.57% (inactive) |
| Nc1nnc(SCC(=O)Nc2ccccc2)s1 | -3.63% (inactive) |
| C=C1C(=O)[C@@]23[C@H](O)C[C@@H]4C(C)(C)CC[C@H](O)[C@]4(C)[C@@H]2C[C@H](O)[C@@H]1[C@H]3O | -0.64% (inactive) |
| C#CCONC(=O)c1cc(OCC(F)(F)F)ccc1OCC(F)(F)F | -4.59% (inactive) |
| c1ccc(C(c2ccccc2)c2noc(CN3CCN(CC4CC4)CC3)n2)cc1 | 0.03% (inactive) |
| O=C(N/N=C/C=C/c1ccccc1)c1cccnc1 | -6.98% (inactive) |
| Cc1[nH]c(=O)[nH]c(=O)c1S(=O)(=O)N(C)Cc1ccccc1 | -4.39% (inactive) |
| CSCCC(NC(=O)c1cccc([N+](=O)[O-])c1)c1nc2ccccc2[nH]1 (stereo not drawn) | 24.1% (inactive) |
| CSCC[C@H](NC(=O)c1cc([N+](=O)[O-])ccc1Cl)c1nc2ccccc2[nH]1 | 3.89% (inactive) |
| CCN(CCCNC(=O)C1CCC(=O)N1Cc1ccccc1Cl)c1cccc(C)c1 (stereo not drawn) | 4.14% (inactive) |
| CCOC(=O)C1=C(C)NC(=O)NC1c1c(C)nn(-c2ccccc2)c1Cl (stereo not drawn) | -11.2% (inactive) |
| O=Nc1c(O)[nH]c2ccc(Cl)cc12 | -4.64% (inactive) |
| O=C1CCCC(O)=C1C=Nc1ccc(O)cc1 | 3.95% (inactive) |

| Compound | inhibition |
| --- | --- |
| CCOC(=O)c1c(-c2ccc(OC)cc2)csc1/N=C/C1=C(O)CCCC1=O | 4.93% (inactive) |
| Cc1ccccc1N=Cc1cccc(O)c1O | 30.2% (inactive) |
| Cc1cc(C)cc(N=Cc2c(O)c3ccccc3oc2=O)c1 | 6.96% (inactive) |
| COc1cccc(N=CC2=C(O)CCCC2=O)c1 | -8.36% (inactive) |
| O=C1CCCC(O)=C1C=Nc1cccc(C(F)(F)F)c1 | 8.3% (inactive) |
| Cc1cccc(-c2nc(C#N)c(NCC3CCCO3)o2)c1 (stereo not drawn) | 8.91% (inactive) |
| CN(C)S(=O)(=O)c1ccc(NC(=S)NC(=O)c2cccs2)cc1 | -8.18% (inactive) |
| CCCc1nnc(NC(=O)CCCN2C(=O)c3ccccc3C2=O)s1 | -6.93% (inactive) |
| COC(=O)CCC(=O)N1CCc2cc(S(=O)(=O)N3CCc4ccccc43)ccc21 | -6.96% (inactive) |
| Cc1c(NC(=O)CSc2nnc(COc3ccccc3)n2-c2ccccc2)c(=O)n(-c2ccccc2)n1C | -6.74% (inactive) |
| COc1ccc(C2SC[C@@H](C(=O)O)N2C(C)=O)cc1 (stereo partly drawn) | -5.12% (inactive) |
| Cc1ccc(-c2csc(N3C(=N)SCC3=O)n2)cc1 | -8.29% (inactive) |
| O=C(CN1CCOCC1)Nc1ncc(Cc2cccc(Cl)c2)s1 | 9.73% (inactive) |
| CCc1nnc(N2C(=N)SCC2=O)s1 | 10% (inactive) |
| N=C1SCC(=O)N1c1nc(-c2ccccc2)cs1 | -8.62% (inactive) |
| O=C(CN1CCOCC1)Nc1ncc(Cc2ccccc2Cl)s1 | 9.04% (inactive) |
| CC(C)C(=O)Nc1ncc(Cc2cccc(Cl)c2)s1 | 17.7% (inactive) |
| CC(C)(C)C(=O)Cn1c(NCCCl)nc2ccccc21 | 0.32% (inactive) |
| CCc1ccccc1NC(=O)CN(C)C(=O)Cn1cc(C(F)(F)F)cc(Cl)c1=O | 10% (inactive) |
| CCN(CC(=O)Nc1ccc(NC(C)=O)cc1)C(=O)/C=C/c1cccs1 | -2.91% (inactive) |
| Clc1ccc(CN2CCN(c3ncnc4scc(-c5cccs5)c34)CC2)cc1 | 7.36% (inactive) |
| O=C(Cn1cc2c(n1)CCCC2)NCCCN1CCN(C2CCCCC2)CC1 | -6.49% (inactive) |
| CC(=O)/C(=C(/O)c1ccccc1)c1nc2ccccc2[nH]1 | 2.45% (inactive) |
